Laboratory results as given in PubChem BioAssay AID686978 (National Center for Advancing Translational Sciences (NCATS), 2013).
The campaign covered roughly 420,000 compounds. About 64,000 (15%) were called active. Inconclusive results (about 27%) are left out. Calls follow the shape of the dose curve; as a rule, active = well fitted inhibition curve with a large enough effect; inconclusive = small, poorly fitted or top-dose-only effect; inactive = flat fitted curve, though single readings scatter. These entries were drawn from the full list. Entries that show only a call come without a potency.
Potency is read from the fitted curve at half-maximal effect.

Assay: qHTS for Inhibitors of human tyrosyl-DNA phosphodiesterase 1 (TDP1): qHTS in cells in absence of CPT; also: nearly all actives have a fitted effect of over 55% in size
Conditions: DT40 Tdp1-/- hTDP1 cells, no CPT, ATP luminescence, 48 h; activity change, negative = growth inhibition: at 46.2 µM (top of the series)
In short: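 Readout: luminescence from CellTiter-Glo after 30 min in the dark at RT. Cells: DT40 Tdp1-/- with stable hTDP1, 400/well. Exposure: compounds alone, ≥48 hr, 37 °C.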
With `COC(=O)c1scc(S(=O)(=O)C(C)(C)C)c1-n1cccc1` the Potency was “inactive”.
With `CCc1nnc(NC(=O)Cc2cccs2)s1` the Potency was “inactive”.
For `COc1ccc(OCCC(=O)c2ccc(OC)cc2)cc1`, the Potency was 2.59 µM (active).
With `Cc1c(NC(=O)Nc2ccc(F)c(Cl)c2)c(=O)n(-c2ccccc2)n1C` the Potency was “inactive”.
In the case of `Nc1ncnc2c1cnn2C1CC(O)C(CO)O1` (stereo not given), the Potency is reported as “inactive”.
With `CCn1c(SCC(=O)Nc2nccs2)nnc1-c1ccco1` the Potency was “inactive”.
With `CC(=O)N/C(=C\c1ccccc1)C(=O)OC(C)C(=O)N(C)c1ccccc1` (stereo not given) the Potency was “inactive”.
For `CCCc1nc(-c2cc3cc(C)ccc3[nH]c2=O)no1`, the Potency was “inactive”.
With `Oc1ccc(Cl)c2c1CCC2` the Potency was “inactive”.
For `Cc1nnsc1C(=O)NCc1c(F)cccc1Cl`, the Potency was “inactive”.
In the case of `COc1ccc(-c2ccc(CN3C(CC(C)C)C(=O)N(Cc4cn(CC5CCCCC5)nn4)CCS3(=O)=O)cc2)cc1` (stereo not given), the Potency is reported as 9.2 µM (active).
With `CCn1ccnc1CN(C)Cc1nc(-c2ccc3c(c2)OCO3)no1` the Potency was “inactive”.
With `Cc1ccc(O/C=C2\OC(=O)c3ccccc32)cc1` the Potency was “inactive”.
With `COc1cccc(CN(C)CC(O)COC(c2ccccc2)c2ccccc2C)c1` (stereo not given) the Potency was 16.4 µM (active).
In the case of `Cc1ccc(NC(=O)NNC(=O)c2sccc2-n2cccc2)cc1`, the Potency is reported as “inactive”.
With `COc1cccc(CNC(=O)CCC(=O)N2CC3CCCN3c3ccccc32)c1` (stereo not given) the Potency was 16.4 µM (active).
With `O=C(CNC(c1ccccc1)c1ccccc1)Nc1ccc(F)cc1` the Potency was “inactive”.
With `COc1cc(/C=C/C2=CC(C)(C)NC(=S)N2)cc(OC)c1OC` the Potency was “inactive”.
For `CCOC(=O)c1oc2ccccc2c1NC(=O)c1cccs1`, the Potency was “inactive”.
In the case of `CCOC(=O)c1sc2nc(C)nc(SCC(N)=O)c2c1C`, the Potency is reported as “inactive”.
With `COc1ccc(/C=N/N=C2/C(=O)Nc3ccccc32)cc1O` the Potency was “inactive”.
For `COc1ccc(C(=O)c2c(C)c(CCC#N)n3ccccc23)c(OC)c1`, the Potency was 20.6 µM (active).
For `Cc1ccccc1Nc1nn2c(=O)c3ccc(C(=O)NCCc4ccc(Cl)cc4)cc3nc2s1`, the Potency was 14.6 µM (active).
With `COc1ccc(CCOC2OC(CO)C(OC(=O)/C=C/c3ccc(O)c(OC)c3)C(O[C@H]3O[C@@H](C)[C@H](O)[C@@H](O)[C@H]3O)C2O)cc1O` (stereo not given in full) the Potency was “inactive”.
For `O=C(COC(=O)c1ccc(F)c(S(=O)(=O)N2CCOCC2)c1)NCc1ccc2c(c1)OCO2`, the Potency was “inactive”.
With `Fc1ccc(-c2csc(-c3ccc(C4SCCS4)cc3)n2)cc1F` the Potency was “inactive”.
With `Cc1ccc(SCCN2C(=O)NC(C)(C)C2=O)cc1` the Potency was “inactive”.
For `Cc1cc(NC(=O)CN2C(=O)NC(C)(CCc3ccccc3)C2=O)no1` (stereo not given), the Potency was “inactive”.
For `COc1ccc(C(C(O)C(=O)c2c[nH]c3ccccc23)N2CCN(c3ccccc3)CC2)cc1` (stereo not given), the Potency was 25.9 µM (active).
With `CCc1nc(C)ccc1OCC(=O)N(CC)CC` the Potency was “inactive”.
In the case of `CC1=CC(=O)C=CC1(C)C(Cl)(Cl)Cl` (stereo not given), the Potency is reported as “inactive”.
In the case of `Cc1ccc(C(=O)NCCN2CCOCC2)cc1C`, the Potency is reported as “inactive”.
For `O=C(NC1=CC(=O)c2ccccc2C1=O)c1ccccc1`, the Potency was 1.16 µM (active).
For `Cc1ccc(-n2c(SCC(=O)Nc3ccc4c(c3)OCO4)nnc2-c2ccccn2)cc1`, the Potency was “inactive”.
In the case of `CCOC(=O)c1[nH]c(C)c(CCC(=O)NCc2ccccc2C)c1C`, the Potency is reported as “inactive”.
For `CCN1C(=O)[C@H]2[C@@H](c3ccccc3)N[C@]3(CCCN(Cc4ccc(C)cc4)C3=O)[C@H]2C1=O`, the Potency was “inactive”.
With `CS(=O)(=O)c1ccc(Cl)c(NC(=O)COC(=O)c2ncc(Cl)c(Cl)c2Cl)c1` the Potency was “inactive”.
In the case of `CCC(C(=O)NCCC(C)C)N(Cc1ccccc1Cl)C(=O)c1snc(C(N)=O)c1N` (stereo not given), the Potency is reported as “inactive”.
For `CCOc1cnc(C(=O)NNC(=O)c2ccccc2Br)o1`, the Potency was “inactive”.
With `Cc1cc2nc(-c3ccc(NC(=O)c4cc5ccccc5o4)cc3)oc2cc1C` the Potency was “inactive”.
With `CC(C)c1ccc(NC(=O)C2CCN(c3nc(-c4ccc(C(C)C)cc4)no3)CC2)cc1` the Potency was 13 µM (active).
With `Cc1[nH]n(-c2ccc([N+](=O)[O-])cc2)c(=O)c1C=NCCN1CCN(C(=O)c2ccccc2F)CC1` the Potency was 14.6 µM (active).
In the case of `COCCNc1nnc(SCC(=O)NNC(=O)c2ccco2)s1`, the Potency is reported as “inactive”.
With `CS(=O)(=O)N1CCN=C1SCc1ccc(F)cc1` the Potency was “inactive”.
For `O=C(CCc1c[nH]c2ccccc12)NCCOc1ccccc1`, the Potency was “inactive”.
With `CCCn1c(N)c(C(=O)CSc2nnc(-c3cccnc3)n2-c2ccc(C)cc2C)c(=O)[nH]c1=O` the Potency was “inactive”.
For `CCCS(=O)(=O)c1ncc(Cl)c(C(=O)Nc2scc(-c3ccccc3)c2C(=O)OCC)n1`, the Potency was 3.66 µM (active).
In the case of `O=C1C[C@@H]2c3c(cccc3CN1Cc1ccccc1)C[C@@H](O)[C@H]2O`, the Potency is reported as “inactive”.
With `CC1CCCCC1NC(=O)/C(C#N)=C/C=C/c1ccccc1[N+](=O)[O-]` (stereo not given) the Potency was 9.2 µM (active).
In the case of `CC(C)CCC(=O)Nc1cc(S(=O)(=O)N2CCOCC2)ccc1N1CCCC1`, the Potency is reported as “inactive”.
In the case of `COc1ccc(C(C#N)Nc2ccccc2C)cc1` (stereo not given), the Potency is reported as “inactive”.
With `CC(C)Oc1ccc(C(=O)NCC(=O)Nc2ccc3c(c2)CCC3)cc1` the Potency was “inactive”.
With `CC(C)C(=O)Nc1nnc(SCC(=O)N2C(C)CCCC2C)s1` (stereo not given) the Potency was “inactive”.
In the case of `O=C(C1CCCN1S(=O)(=O)c1ccc(Br)cc1)N1CCOCC1` (stereo not given), the Potency is reported as “inactive”.
In the case of `O=C(CSc1nnc(-c2ccncc2)n1-c1ccccc1)Nc1ccc(Cl)c(Cl)c1`, the Potency is reported as “inactive”.
For `Cc1ccc(C(=O)NCCSc2c(C)[nH]c3ccccc23)cc1C`, the Potency was 25.9 µM (active).
For `N[C@@H](Cc1ccccc1)C(=O)N1CCC(C(=O)NCC(=O)Nc2ccc(F)cc2)CC1`, the Potency was “inactive”.
In the case of `Cc1ccc(Cl)cc1N1CCN(C(=O)c2cnc3c(-c4ccc(F)cc4)c(C)nn3c2C)CC1`, the Potency is reported as “inactive”.
With `COc1ccc(N2CC(C(=O)NCCS(=O)(=O)N3CCN(c4ccccc4)CC3)CC2=O)cc1` (stereo not given) the Potency was “inactive”.
In the case of `Cc1cc(NC(=O)C(C)N2C(=O)c3ccccc3S2(=O)=O)no1` (stereo not given), the Potency is reported as “inactive”.
With `C[C@H](NC(=O)c1[nH]cnc1C(=O)Nc1nccs1)c1ccccc1` the Potency was “inactive”.
In the case of `CCOc1ncccc1C(=O)OCc1cn2cc(Cl)ccc2n1`, the Potency is reported as “inactive”.
With `Cc1nc2nc(C)c(NS(=O)(=O)c3ccc(C(C)(C)C)cc3)c(=O)n2[nH]1` the Potency was “inactive”.
In the case of `O=C(c1ccc2c(c1)N(Cc1ccccc1F)C(=O)c1ccccc1S2(=O)=O)N1CCOCC1`, the Potency is reported as “inactive”.
For `COc1ccc(C2Nc3ccc(NC(=O)COC(C)=O)cc3C(=O)N2Cc2ccccc2)cc1COc1ccc(NC(C)=O)cc1` (stereo not given), the Potency was 12.6 µM (active).
In the case of `Cc1noc(/C=C/N(C)C)c1S(=O)(=O)N1CCCC(C(=O)NCc2ccco2)C1` (stereo not given), the Potency is reported as “inactive”.
In the case of `CCOC(=O)N1CCN(C(=O)Cc2ccc(-n3c(=S)[nH]c4ccccc4c3=O)cc2)CC1`, the Potency is reported as “inactive”.
For `CCOC(=O)CN1C(=O)C(=O)c2cc(C)ccc21`, the Potency was 14.6 µM (active).
In the case of `Cc1cc(C)c(NC(=O)CSc2nc3nccnc3c(=O)n2CCc2c[nH]c3ccccc23)c(C)c1`, the Potency is reported as “inactive”.
In the case of `NC(=S)NN=C1CCCC(C(F)(F)F)C1` (stereo not given), the Potency is reported as 23.1 µM (active).
With `NC(=O)c1ncn([C@@H]2O[C@H](CNCc3cnc(N4CCOCC4)s3)[C@@H](O)[C@H]2O)n1` the Potency was “inactive”.
In the case of `Cc1cccc2c1N(CCOc1ccccc1)C(=O)C2=O`, the Potency is reported as 1.3 µM (active).
For `Clc1ccc(C[n+]2cc(-c3ccc(Cl)cc3)n3c2CCC3)cc1`, the Potency was 5.8 µM (active).
In the case of `C#CCCCCCCCCCCCCCCCC(=O)O`, the Potency is reported as “inactive”.
For `CCC(C(=O)NCc1ccccc1)n1c(Cc2cc(F)cc(F)c2)nc2ccccc21` (stereo not given), the Potency was 16.4 µM (active).
In the case of `Cc1ccc(-c2ccc(CN3C(C(C)C)C(=O)N(Cc4cn(CCC5OCCO5)nn4)CCS3(=O)=O)cc2)cc1` (stereo not given), the Potency is reported as 7.31 µM (active).
In the case of `O=C(CN1CCOCC1)Nc1cc(Cl)ccc1Cl`, the Potency is reported as “inactive”.
In the case of `C#CC(C)(C)NC(=O)CSc1nc2c(c(=O)n(C)c(=O)n2C)n1CCCC`, the Potency is reported as “inactive”.
With `O=C(CN1CCOCC1)Nc1ccccc1` the Potency was “inactive”.
In the case of `COc1ccccc1C(=O)Nc1ccnn1C1CCN(C(=O)C(C)(C)C)CC1`, the Potency is reported as “inactive”.
For `CCOC(=O)c1cccc(NC(=O)CCc2nnc3ccc(N4CCOCC4)nn23)c1`, the Potency was “inactive”.
In the case of `Cc1ccc(NS(=O)(=O)c2ccc3c(c2)NC(=O)CO3)cc1`, the Potency is reported as “inactive”.
For `COc1ccc(CCNS(=O)(=O)c2cccc3cccnc23)cc1OC`, the Potency was “inactive”.
For `CN(c1ccccc1)S(=O)(=O)c1cc(C(=O)OCC(=O)N2CCN(C(=O)c3ccco3)CC2)ccc1Cl`, the Potency was 23.1 µM (active).
In the case of `CCCCCC(=O)Nc1ccc2oc(-c3ccncc3)nc2c1`, the Potency is reported as “inactive”.
With `CCC1(c2ccccc2)NC(=O)N(CC(=O)c2ccc3c(c2)OCO3)C1=O` (stereo not given) the Potency was “inactive”.
For `O=C1Nc2cc(Cl)c(Cl)cc2N(O)N1c1ccccc1Cl`, the Potency was “inactive”.
In the case of `CC(=O)Nc1nc(N(C)C)nc(N(C)C)n1`, the Potency is reported as “inactive”.
With `Cc1ccc(S(=O)(=O)N2CCN(C)CC2)cc1C(=O)NC1CCCCC1` the Potency was “inactive”.
In the case of `Cc1cccc(-n2ncc(C(=O)N3CCN(c4ccc(Cl)cc4)CC3)c2C2CCN(C(=O)OC(C)(C)C)CC2)c1`, the Potency is reported as 9.2 µM (active).
With `NC(=O)CC[C@@H]1NC(=O)[C@H](CO)NC(=O)c2cc([N+](=O)[O-])cc(I)c2NCC[C@@H](C(N)=O)NC1=O` the Potency was “inactive”.
For `COc1ccc2oc(C(=O)OCC(=O)N(CC(C)C)c3c(N)n(Cc4ccccc4)c(=O)[nH]c3=O)c(C)c2c1`, the Potency was 16.4 µM (active).
With `COc1cccc(CNCc2ccc3c(c2)OCO3)c1` the Potency was “inactive”.
With `CC(=O)c1nc(N2C(=O)C3CC=C(C)CC3C2=O)sc1C` (stereo not given) the Potency was “inactive”.
With `Cc1ccc(OCc2n[nH]c(=S)n2-c2ccccc2)cc1` the Potency was “inactive”.
For `O=C(COc1ccc(Cl)cc1[N+](=O)[O-])N1CCCCC1`, the Potency was “inactive”.
In the case of `CC(C)CC(NS(=O)(=O)c1ccc2c(c1)oc(=O)n2C)C(=O)NCc1ccccc1Cl` (stereo not given), the Potency is reported as “inactive”.
In the case of `O=C(COc1ccc(Br)cc1)OCC(=O)c1ccc[nH]1`, the Potency is reported as “inactive”.
For `CCn1c(CSc2ncccn2)nnc1SCC(=O)N1c2ccccc2CC1C` (stereo not given), the Potency was “inactive”.
With `O=C(NCc1ccccn1)c1cc2ccccc2oc1=O` the Potency was “inactive”.
In the case of `CCOc1ccc(N(C)S(=O)(=O)c2cnc[nH]2)cc1`, the Potency is reported as “inactive”.
With `CCC(=O)/C=C1\Sc2ccccc2N1CC` the Potency was “inactive”.
For `CC(C)(C)c1ccccc1NC(=O)CN1C(=O)NC2(CCCC2)C1=O`, the Potency was “inactive”.
For `COc1ccc(C(=O)NNc2cc(C)nc(NNC(=O)c3ccc(OC)cc3)n2)cc1`, the Potency was “inactive”.
With `CC1CCCN(CCOCCOc2ccccc2-c2ccccc2)C1` (stereo not given) the Potency was 23.1 µM (active).
